# Results published in PubChem BioAssay (NCI).
# The panel holds about 83,000 compounds, 20% with a hit somewhere; the sample as a whole holds those more often.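 Treatment: one concentration, 48 hours, 96-well format. Scoring: percent growth, with anything below 10 considered active.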 Unmarked numbers belong to inactive results. Calls of active or inactive are those of the source.
# What was measured:
# Assay in all cases: NCI-60 one-dose screen, 48 h (100 = growth as untreated, 0 = no growth, -100 = all killed)
# Conditions in all cases: 10 µM unless noted
# SR leukemia = system: SR leukemia
# RPMI-8226 leukemia = system: RPMI-8226 leukemia
# OVCAR-8 ovarian = system: OVCAR-8 ovarian
# OVCAR-4 ovarian = system: OVCAR-4 ovarian
# SK-OV-3 ovarian = system: SK-OV-3 ovarian
# IGROV1 ovarian = system: IGROV1 ovarian
# HS 578T breast = system: HS 578T breast
# NCI/ADR-RES ovarian = system: NCI/ADR-RES ovarian
# OVCAR-3 ovarian = system: OVCAR-3 ovarian
# OVCAR-5 ovarian = system: OVCAR-5 ovarian
SMILES,growth (SR leukemia),growth (RPMI-8226 leukemia),growth (OVCAR-8 ovarian),growth (OVCAR-4 ovarian),growth (SK-OV-3 ovarian) [%],growth (IGROV1 ovarian),growth (HS 578T breast) [%],growth (NCI/ADR-RES ovarian),growth (OVCAR-3 ovarian),growth (OVCAR-5 ovarian) [%]
O=C1NC(=O)C(c2coc3cc(Br)ccc23)=C1c1c[nH]c2ccccc12,19.9%,44.2%,51.6%,77.5%,55.6,52.2%,43.3,34%,,
O=C(/C=C/C12c3ccccc3C(c3ccccc31)C1C(=O)NC(=O)C12)c1ccc(Cl)cc1Cl (stereo not given),2.74% (active),-22.3% (active),11.1%,42.9%,49.9,23.4%,30.5,5.85% (active),-29.3% (active),
CCn1cc(C(=O)N/N=C/c2cccc(F)c2)c(=O)c2cc(F)c(N3CCNC(C)C3)c(F)c21 (stereo not given),-29.2% (active),-42.2% (active),-5.39% (active),23.8%,,69.4%,81.3,78.3%,-83.3% (active),90.2
Cn1cc(-c2nonc2-c2c[nH]c3ccccc23)c2cc(Br)ccc21,15.3%,40.6%,45%,49.6%,,43%,59.1,29.3%,33.5%,49
CN1CCOCCN(C)Cc2ccc3ccc(cc3c2)CN(C)CCOCCN(C)Cc2ccc3ccc(cc3c2)C1,9.14% (active),36.7%,103%,78.4%,146,,90.6,83.5%,75.6%,
CN(C)CCCNC(=O)c1cncnc1Nc1ccc2c(ccn2Cc2cccc(F)c2)c1,-10.3% (active),86.3%,101%,116%,111,90.1%,81.3,99.2%,93.4%,
COc1ccc(-c2nc3ccc(C)cc3c3c2c(=O)n(C)c(=O)n3C)cc1OC,99.4%,101%,107%,122%,109,108%,74.3,92.5%,111%,
Cc1cc(=O)n(C(=S)Nc2ccc(Cl)cc2)c2cc(O)ccc12,108%,113%,101%,92.5%,79.1,102%,109,103%,100%,
CC1=C2CC/C(C)=C/CC[C@]3(C)O[C@H]3CC/C(C)=C/[C@H]2OC1,87.6%,93.6%,95.8%,95.2%,95.7,103%,108,87.7%,110%,
CSc1nc(-c2ccco2)c(C#N)c(=O)n1C,74.9%,91.8%,108%,103%,97,105%,97,51.2%,104%,
CCOc1ccc(/C=C/C(=O)c2cccc(OCCCOc3cccc(C(=O)/C=C/c4ccc(OCC)cc4)c3)c2)cc1,90.1%,93.6%,85.9%,69.1%,103,78.7%,90.2,86.5%,85.5%,
CC/C(=C(\c1ccc(Cl)cc1)c1ccc(OCCN2CCCCC2)cc1)c1ccc(O)cc1,-11.2% (active),1.63% (active),62.6%,36.7%,68.1,66.8%,46.5,53.3%,40.4%,
CN1CC(c2ccc(Br)cc2)C(C(=O)c2ccc(Br)cc2)C12C(=O)Nc1ccccc12 (stereo not given),68.1%,62.3%,83.8%,63.6%,80.8,62.6%,89.3,58.9%,79.3%,
COc1ccc(CN2C(=O)OC(C)(COC(C)=O)C2=O)cc1 (stereo not given),94%,103%,104%,104%,97.3,107%,108,109%,112%,
COc1ccc(/C=N/Nc2c3ccccc3nc3ccccc23)cc1,95.6%,83.8%,97%,81.7%,90.8,88.2%,93.1,102%,91.7%,
CCN(CC)CCOc1ccc2c(-c3ccccc3)c(-c3ccc(OC)cc3)c(=O)oc2c1,21.9%,48.8%,72.6%,73.7%,84,110%,63.4,66.7%,94.3%,
CCn1cc(C(=O)O)c(=O)c2cc(F)c(N3CCN(CC(=O)Nc4ccccc4)C(C)C3)c(F)c21 (stereo not given),109%,102%,98.3%,82.4%,90.7,103%,91.1,96.7%,104%,
Cc1ccc(Cc2cnc(NC(=O)/C=C/c3ccc(C)o3)s2)cc1,16.2%,26.8%,62%,73.4%,42.9,42.2%,30.7,33.9%,-8.25% (active),
O=C(Nc1cc(Cl)cc(Cl)c1)Oc1c(Cl)c(Cl)c(Cl)c(Cl)c1Cl,64.5%,37%,78.1%,82.4%,77.2,79.2%,63.5,77.5%,54.9%,
Oc1c(I)cc(I)cc1CN(Cc1ccccn1)Cc1ccccn1,9.92% (active),16.1%,10.1%,26.4%,25.8,,38.9,0.252% (active),30.8%,
COC(=O)c1sccc1-c1cc(O)c(C(=O)Nc2ccccc2)s1,92.8%,93.4%,101%,89.7%,,95%,103,93.2%,96.2%,117
O=C(/C=C/c1ccccc1)N(C1CCCCC1)C1CCCCC1,83.8%,51.8%,95%,84%,117,116%,90.8,74.5%,89.6%,
COc1ccc(C(=O)/C=C/c2ccccc2)cc1S(N)(=O)=O,13.4%,64.9%,46.2%,86.1%,116,54.3%,74.4,79.3%,52.4%,
Cn1cc(-c2nc3c(F)cc4[nH]ncc4c3c3c2CCCC3)c(C(F)(F)F)n1,-30.9% (active),-5.82% (active),39.4%,73.8%,,24%,18,60.2%,55.2%,65
O=C(NNc1nc2cc(F)ccc2n2c(CN3CCOCC3)ccc12)c1ccccc1,3.49% (active),10.9%,13.1%,-14.9% (active),27.5,3.07% (active),57.9,5.25% (active),-8.34% (active),
Nc1ncnc2c1N=C(c1ccc(F)cc1)CC(c1cccc(Nc3ccnc4cc(Cl)ccc34)c1)N2 (stereo not given),0.875% (active),25.9%,82.2%,76.3%,98.9,74.3%,68.3,78.2%,88.9%,
CC1(C)N=C(N)N=C(N)N1c1cc(Cl)ccc1Cl,67%,107%,85.5%,96.4%,97.2,68.4%,101,67.8%,115%,
